Some test systems named below: SK-MEL-2 melanoma; EKVX NSCLC; SN12C renal; UO-31 renal; TK-10 renal; ACHN renal; CAKI-1 renal; A498 renal; MOLT-4 leukemia; CCRF-CEM leukemia.
Common to all, as to experiment: NCI-60 one-dose screen, 48 h (100 = growth as untreated, 0 = no growth, -100 = all killed)
Common to all, as to details: 10 µM unless noted

About 83,000 compounds went through this panel and 20% of them were active in at least one assay; those are over-represented in the sample as a whole.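 A percent growth of 40 corresponds to 60% growth inhibition; 0 means no net growth; -100 means all cells died. Active threshold: below 10.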 Values without a mark were called inactive. Activity calls are given as the source filed them.

As for `O=[N+]([O-])c1ccc(/C=N\Nc2ccccc2)cc1`, the growth in the assay on SK-MEL-2 melanoma is 49.5%; in the assay on EKVX NSCLC, 76.6%; in the assay on SN12C renal, 87.3%; in the assay with UO-31 renal it was 65.5%; in the assay with TK-10 renal, 111%; in the assay on ACHN renal, 72.6%. Also, the growth with CAKI-1 renal is 72.8%; in the assay on A498 renal it was 75.3%; with MOLT-4 leukemia it was 89.7%.
`COc1ccc2[nH]c(-c3ccc(Cl)cc3)cc(=O)c2c1`: the growth was 96.3% with SK-MEL-2 melanoma; 95.2% with EKVX NSCLC; 93.6% in the assay on SN12C renal; 94.4% in the assay with UO-31 renal; 93.4% with TK-10 renal; 103% in the assay with ACHN renal. The growth is 93.2% with A498 renal, 36.3% in the assay with CCRF-CEM leukemia and 99.2% in the assay on MOLT-4 leukemia.
For `CCCCC[C@H]1C/C=C2/C(=O)C(Cl)=C[C@@H]2C/C=C\CCCC(=O)O1`, the growth is -45.4% (active) with SK-MEL-2 melanoma; -69% (active) in the assay with EKVX NSCLC; -26.9% (active) in the assay with SN12C renal; -100% (active) with UO-31 renal; -56.7% (active) in the assay with TK-10 renal; -84.4% (active) in the assay with ACHN renal. Moreover, the results for the growth with A498 renal, in the assay with CCRF-CEM leukemia and with MOLT-4 leukemia were -76.2% (active), 0.514% (active) and -2.82% (active), respectively.
On to `Cn1cc(-c2csc(-c3cn(CCN)c4ccc(F)cc34)n2)c2cccnc21`, for which the growth is 93.3% with SK-MEL-2 melanoma; 55.9% in the assay with EKVX NSCLC; 76% with SN12C renal; 58.3% in the assay on UO-31 renal; 121% in the assay on TK-10 renal; 60.9% in the assay with ACHN renal. In addition, the growth was 82.4% in the assay with A498 renal, 34.3% in the assay on CCRF-CEM leukemia and 12.1% with MOLT-4 leukemia.
`NCCn1cc(-c2nc(-c3c[nH]c4ncccc34)cs2)c2cc(F)ccc21`: the growth with SK-MEL-2 melanoma is 94.7%; in the assay on EKVX NSCLC, 48.6%; in the assay with SN12C renal it was 79%; in the assay with UO-31 renal, 53.3%; in the assay on TK-10 renal it was 142%; in the assay on ACHN renal, 76.4%. Also, the figures for the growth in the assay on A498 renal, in the assay on CCRF-CEM leukemia and in the assay on MOLT-4 leukemia were 91.4%, 49% and 57%, respectively.
`Cn1cc(-c2csc(-c3cn(CCNC(=O)OC(C)(C)C)c4ccccc34)n2)c2cccnc21`: the growth in the assay on SK-MEL-2 melanoma is 88.2%; in the assay on EKVX NSCLC, 67.9%; in the assay with SN12C renal, 87.8%; with UO-31 renal it was 42.7%; in the assay with TK-10 renal it was 122%; with ACHN renal, 74.3%. Also, the growth was 82.4% in the assay with A498 renal, 43.4% in the assay on CCRF-CEM leukemia and 42.3% in the assay on MOLT-4 leukemia.
`Clc1ccc2c(NCCNc3nc(-c4ccccc4)cc(-c4ccccc4)n3)ccnc2c1`: the growth in the assay with SK-MEL-2 melanoma is -10.9% (active); in the assay with EKVX NSCLC it was 18.6%; in the assay with SN12C renal, -74.4% (active); with UO-31 renal, -94.3% (active); in the assay with TK-10 renal, -8.38% (active); in the assay on ACHN renal, -97.2% (active). Also, the growth was 93% in the assay on A498 renal, -9.52% (active) in the assay on CCRF-CEM leukemia and -32.2% (active) in the assay with MOLT-4 leukemia.
As to `Cn1cc(-c2csc(-c3cn(CCCN4CCCCC4)c4ccc(Br)cc34)n2)c2cccnc21`, the growth with SK-MEL-2 melanoma was 37%; in the assay on EKVX NSCLC, 49.6%; with SN12C renal, -31.3% (active); with UO-31 renal, -93.9% (active); in the assay with TK-10 renal, 26.7%; in the assay with ACHN renal, -61.1% (active). The results for the growth in the assay with A498 renal, with CCRF-CEM leukemia and with MOLT-4 leukemia were 79.1%, -23.8% (active) and -46.3% (active), respectively.
As to `NCCn1cc(-c2nc(-c3c[nH]c4ncccc34)cs2)c2ccccc21`, the growth in the assay on SK-MEL-2 melanoma was 103%; in the assay on EKVX NSCLC it was 53.6%; with SN12C renal, 78.7%; with UO-31 renal, 51.3%; with TK-10 renal, 148%; in the assay with ACHN renal, 82.9%. The results for the growth in the assay with A498 renal, in the assay on CCRF-CEM leukemia and with MOLT-4 leukemia were 88.2%, 88.5% and 96.4%, respectively.
As for `NCCn1cc(-c2nc(-c3c[nH]c4ncccc34)cs2)c2cc(Br)ccc21`, the growth in the assay with SK-MEL-2 melanoma is 101%; in the assay on EKVX NSCLC, 64%; in the assay on SN12C renal it was 78%; in the assay with UO-31 renal, 62.2%; with TK-10 renal, 149%; in the assay with ACHN renal, 76.4%. The growth in the assay on A498 renal was 93.6%; in the assay with CCRF-CEM leukemia it was 60%.
As to `Cn1cc(-c2csc(-c3cn(CCN)c4ccc(Br)cc34)n2)c2cccnc21`, the growth in the assay on SK-MEL-2 melanoma is 110%; in the assay on EKVX NSCLC, 74.9%; in the assay on SN12C renal it was 68.9%; with UO-31 renal, 61.4%; in the assay on TK-10 renal, 116%; in the assay with ACHN renal, 50.8%. Moreover, the growth in the assay with A498 renal is 83.9%; in the assay with CCRF-CEM leukemia it was 39.8%; in the assay on MOLT-4 leukemia it was 13.5%.
As to `Cc1cc(N(CCNc2ccnc3cc(Cl)ccc23)Cc2ccco2)nc(Cl)n1`, the growth in the assay on SK-MEL-2 melanoma was -7.16% (active); with EKVX NSCLC, 32.2%; in the assay with SN12C renal, -79.2% (active); in the assay with UO-31 renal, -97% (active); in the assay on TK-10 renal, -74.4% (active); with ACHN renal it was -98.8% (active). In addition, the values for the growth with A498 renal, with CCRF-CEM leukemia and with MOLT-4 leukemia were 20.8%, 0.284% (active) and -26.2% (active), respectively.
Take `C=C1C(=O)O[C@H]2[C@H]1CC/C(COC(=O)NCCc1c[nH]c3ccccc13)=C\CC[C@@]1(C)O[C@@H]21`: the growth in the assay on SK-MEL-2 melanoma is 61.5%; with EKVX NSCLC, 69.2%; in the assay on SN12C renal it was -0.18% (active); in the assay on UO-31 renal it was -100% (active); with TK-10 renal, -20.7% (active); in the assay with ACHN renal it was -93.7% (active). Besides, the growth in the assay with A498 renal is 80.8%; with CCRF-CEM leukemia, 3.28% (active); in the assay on MOLT-4 leukemia it was -3.9% (active).
Take `c1cnc2[nH]cc(-c3csc(-c4cn(CCCN5CCCCC5)c5ccccc45)n3)c2c1`: the growth in the assay with SK-MEL-2 melanoma is 93.7%; in the assay on EKVX NSCLC, 65.8%; with SN12C renal, 63.4%; with UO-31 renal, 43.8%; in the assay with TK-10 renal, 115%; in the assay with ACHN renal, 60.2%. For the same compound, the growth in the assay on A498 renal is 83.8%; with CCRF-CEM leukemia it was 6.17% (active); in the assay on MOLT-4 leukemia, -10.6% (active).

The record behind these values is PubChem BioAssay (NCI).
